# Test results as given in PubChem BioAssay (EPA / NIEHS).
# “And” between values parts separate entries of the source, which are not always exact repeats. Identical values can stand only once. Results filed as inconclusive are left out. A structure can be active in one record and inactive in another. The source made the active and inactive calls. Rule for the calls, unless noted: active = hit-call score of the fitted dose curve at least 0.9, where 1 is the maximum; inactive = score below 0.9.
# How the values were obtained:
# [1] = CCTE_Shafer_MEA_dev_LDH: CCTE's Lactate Dehydrogenase Assay for Cytotoxicity in the Neural Network Formation Assay, Shafer Lab (AID 2284068; active = hit-call score of the fitted dose curve at least 0.9, where 1 is the maximum;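 note: exposure for twelve days from plating with re-dosing on DIV 5 and 9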)
# How it was run: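 Cytotoxicity companion to network-formation recordings: rat cortical neurons received compound over 12 days of development, re-dosed at DIV 5 and 9 feeds. Viability was inferred from LDH enzyme activity relative to DMSO.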
# [2] = CCTE_Shafer_MEA_acute_AB: CCTE's Alamar Blue Assay for Cytotoxicity in the Neural Acute Assay, Shafer Lab (AID 2284069; active = hit-call score of the fitted dose curve at least 0.9, where 1 is the maximum;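 note: active compounds lower the viability signal compared with DMSO wells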)
# How it was run: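 Metabolic activity in chemically exposed rat cortical neurons (MEA cultures, day 13/15 post-plating) measured via CellTiter Blue resazurin reduction, 544/590 nm fluorescence; fitted relative to DMSO, with signal loss indicating reduced viability.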
# [3] = UKN5_HCS_SBAD2_neurite_outgrowth: University of Konstanz (UKN) Leist Lab Neurite Outgrowth Assay in human iPSC-derived immature Dorsal Root Ganglia Neurons (UKN5) (AID 2284070); conditions: actives raise or lower the signal
# How it was run: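 SBAD2 neurons, 24 h compound treatment, calcein-AM neurite area via HCS imaging; DMSO baseline, gain or loss of signal.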
# [4] = CCTE_Shafer_MEA_dev_AB: CCTE's Alamar Blue Assay for Cytotoxicity in the Neural Network Formation Assay, Shafer Lab (AID 2284083; active = hit-call score of the fitted dose curve at least 0.9, where 1 is the maximum;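 note: twelve days of exposure from plating with re-dosing on DIV 5 and 9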)
# How it was run: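 Fluorescent resazurin reduction serves as the viability read-out, with DMSO as negative control and baseline. Cells were primary rat cortical neurons grown on MEA plates and dosed from day 0 to day 12, treatment renewed on DIV 5 and 9.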
# [5] = CCTE_Shafer_MEA_acute_LDH: CCTE's Lactate Dehydrogenase Assay for Cytotoxicity in the Neural Acute Assay, Shafer Lab (AID 2284086; active = hit-call score of the fitted dose curve at least 0.9, where 1 is the maximum;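 note: active means LDH release rises above DMSO vehicle level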)
# How it was run: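 Released lactate dehydrogenase, read at 490 nm, indicated cytotoxicity after acute 40-min compound treatment of rat cortical neuron networks grown on 48-well MEA plates.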
# [6] = CCTE_Shafer_MEA_dev_correlation_coefficient_mean: CCTE's Neural Network Formation Assay for Mean Correlation Coefficient, Shafer Lab (AID 2284093);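 for AC50: well mean pairwise spike train correlation integrated as AUC over recording days 5 to 12; potency fitted for loss of correlation relative to DMSO vehicle wells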
# How it was run: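 Read-out: well-mean correlation coefficient of spike trains between electrode pairs, collapsed over four recording days as trapezoidal area-under-the-curve. Developing rat cortical neuron networks grown on MEAs received test chemical continuously from plating.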
# [7] = UKN2_HCS_IMR90_neural_migration: University of Konstanz (UKN) Leist Lab Neural Crest Cell Migration Assay in human induced IMR90 Pluripotent Stem Cells (UKN2) (AID 2284204); conditions: actives raise or lower the signal
# How it was run: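 iPSC-derived IMR90 neural crest cells on PLO/laminin/fibronectin were seeded around silicone stoppers; after stopper removal, migration in N2-S medium with EGF and FGF ran 24 h before 24 h chemical exposure. Calcein-AM/Hoechst high-content imaging; bidirectional fit versus DMSO.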
# [8] = UKN4_HCS_LUHMES_neurite_outgrowth: University of Konstanz (UKN) Leist Lab Neurite Outgrowth Assay in human LUHMES cells (UKN4) (AID 2284206); conditions: actives raise or lower the signal
# How it was run: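 2-day-differentiated LUHMES, 24 h cpd exposure, live calcein-AM + H-33342 stain, HCS fluorescence imaging of neurite area; DMSO = baseline, bidirectional fit.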
# [9] = CCTE_Mundy_HCI_Cortical_Synap_Neur_Matur_NeuriteSpotCountPerNeuriteLength: CCTE's Synaptogenesis and Neurite Maturation Assay in rat cortical cells for Neurite Spot Count per Neurite Length, Mundy Lab (AID 2284210)
# How it was run: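 Rat primary cortical cultures, glia arrested with AraC at DIV 5, were dosed with media change at DIV 7 and fixed at DIV 12. Synaptophysin puncta per MAP2-labelled neurite length were quantified by high-content imaging versus DMSO.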
# [10] = CCTE_Mundy_HCI_Cortical_Synap_Neur_Matur_BPCount: CCTE's Synaptogenesis and Neurite Maturation Assay in rat cortical cells for Branch Point Count, Mundy Lab (AID 2284211)
# How it was run: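 Branch point number is quantified by automated imaging of fluorescently labelled neurites and synapses in rat primary cortical neurons exposed from DIV 7 to DIV 12. Activity is analysed relative to DMSO negative control.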
# [11] = CCTE_Mundy_HCI_Cortical_NOG_NeuriteCount: CCTE's Neurite Outgrowth Assay in rat cortical cells for Neurite Count, Mundy Lab (AID 2284212);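 note: cells fixed about two days after chemical exposure began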
# How it was run: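 Neurite number per cell from high-content imaging of betaIII-tubulin immunostaining, with Hoechst nuclear counterstain.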
# [12] = CCTE_Mundy_HCI_Cortical_NOG_NeuriteLength: CCTE's Neurite Outgrowth Assay in rat cortical cells for Neurite Length, Mundy Lab (AID 2284213);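 note: neurites imaged about 48 to 50 h after chemical exposure began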
# How it was run: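 Neurite length was read by high-content imaging of βIII-tubulin-labelled neurites in rat primary cortical cultures. Activity was fitted relative to DMSO.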
# [13] = CCTE_Mundy_HCI_Cortical_Synap_Neur_Matur_NeuriteLength: CCTE's Synaptogenesis and Neurite Maturation Assay in rat cortical cells for Neurite Length, Mundy Lab (AID 2284214)
# How it was run: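 Neurite length in rat primary cortical cultures is imaged after MAP2, synaptophysin and Hoechst staining. Dosing starts DIV 7, ending DIV 12; DMSO serves as negative control and baseline.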
# [14] = CCTE_Mundy_HCI_Cortical_Synap_Neur_Matur_NeuriteSpotCountPerNeuron: CCTE's Synaptogenesis and Neurite Maturation Assay in rat cortical cells for Neurite Spot Count per Neuron Count, Mundy Lab (AID 2284215)
# How it was run: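 Developing rat cortical neurons, with glia suppressed by AraC, are exposed to chemicals from DIV 7 to DIV 12. Automated fluorescence imaging of MAP2-labelled neurites and synaptophysin puncta yields a count per neuron, normalised against DMSO wells.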
# [15] = CCTE_Mundy_HCI_Cortical_Synap_Neur_Matur_SynapseCount: CCTE's Synaptogenesis and Neurite Maturation Assay in rat cortical cells for Synapse Count, Mundy Lab (AID 2284218)
# How it was run: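 Synapse count per neuron is measured in rat cortical neurons exposed to chemicals between DIV 7 and DIV 12, with glial growth arrested by AraC at DIV 5. Synaptophysin and MAP2 staining is imaged automatically; activity is fitted relative to DMSO.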
# [16] = TAMU_PeakParms_SingleDonor1434_Chronotropy: Texas A&M University (TAMU) 1.5-hr Human Induced Pluripotent Stem Cell (iPSC)-derived Cardiomyocytes Calcium (Ca+2) Flux Assay for Cardiotoxicity: Chronotropy (changes in peak frequency) (AID 2284217); conditions: actives raise or lower the signal
# How it was run: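 Beat frequency of single-donor iPSC cardiomyocytes was recorded through a calcium-sensitive dye 1.5 hours after exposure to four concentrations up to 100 uM. An EC05 point of departure was derived.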
# [17] = IUF_NPC1b_proliferation_BrdU_72hr: Leibniz Research Institute for Environmental Medicine (IUF) 72-hour Neural Progenitor Cell Bromodeoxyuridine (BrdU) Proliferation Assay (NPC1b) (AID 2284207)
# How it was run: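 hNPC spheres (primary, GW 16-19 fetal cortex), single sphere/well, EGF+FGF medium; 72 h compound, no renewal; BrdU pulse last 16 h; luminescent ELISA; activity vs DMSO baseline; growth-factor withdrawal as positive control.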
# [18] = IUF_NPC1a_proliferation_area_72hr: Leibniz Research Institute for Environmental Medicine (IUF) 72-hour Neural Progenitor Cell Proliferation Area Assay (NPC1a) (AID 2284208)
# How it was run: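 Measured in 3D suspension: each well held one primary hNPC sphere grown with EGF and FGF at pH 7.2-7.6. Compound stayed on for 72 h, then area was imaged; spheres lacking growth factors defined reduced proliferation.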
# [19] = IUF_NPC1_viability_72hr: Viability Assessment at 72 hours in the Leibniz Research Institute for Environmental Medicine (IUF) Neural Progenitor Cell Proliferation Assay (NPC1) (AID 2284209)
# How it was run: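 Each well receives one 0.3 mm progenitor sphere from fetal brain cortex; test chemical is added at plating and left three days. Viability comes from alamar blue fluorescence, multiplexed with LDH and BrdU readouts in the same well.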
# [20] = CCTE_Mundy_HCI_hN2_NOG_NeuriteCount: CCTE's Neurite Outgrowth Assay in human hN2 cells for Neurite Count, Mundy Lab (AID 2284219; active = hit-call score of the fitted dose curve at least 0.9, where 1 is the maximum)
# How it was run: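 In this morphology assay, hNP1-derived neurons received test chemical 2 h post-plating and were fixed two days later in warm paraformaldehyde/sucrose containing Hoechst 33342. Neurites, labelled by rabbit anti-βIII-tubulin (1:800) and Alexa Fluor-488 (1:500), were counted automatically.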
compound,measurement,setting,value
C=C(C)C(=O)[O][Sn]([CH2]CCC)([CH2]CCC)[CH2]CCC,AC50,[1],1.98 µM (active)
same,AC50,[2],4.69 µM (active)
same,AC50,[3],0.127 µM (active)
same,AC50,[4],0.0915 µM (active)
same,outcome,[5],inactive
same,AC50,[6],0.0288 µM (active)
same,AC50,[7],0.168 µM (active)
same,AC50,[8],0.0977 µM (active)
same,AC50,[9],0.0607 µM (active)
same,AC50,[10],0.0799 µM (active)
same,AC50,[11],0.123 µM (active)
same,AC50,[12],89.3 nM (active)
same,AC50,[13],161 nM (active)
same,AC50,[14],59.7 nM (active)
same,AC50,[15],67.2 nM (active)
Cn1sc(Cl)cc1=O,AC50,[1],4.61 µM (active)
same,AC50,[4],5.49 µM (active)
same,AC50,[6],4.5 µM (active)
CCN1CCC2(CC1)COc1cc3c(cc12)N(C(=O)c1ccc(-c2ccc(-c4nnc(C)o4)cc2C)cc1)CC3,AC50,[2],17.2 µM (active)
CC(C)(C)c1cc(O)ccc1O,AC50,[1],15 µM (active)
same,outcome,[2],inactive
same,AC50,[4],15.2 µM (active)
same,outcome,[5],inactive
same,AC50,[6],6.2 µM (active)
same,outcome,[16],inactive
ClC(Cl)=C(Cl)C(Cl)=C(Cl)Cl,outcome,[16],inactive
COP(=O)(OC)O/C(=C\Cl)c1cc(Cl)c(Cl)cc1Cl,AC50,[1],50 µM (active) and 51.5 µM (active)
same,AC50,[4],50 µM (active)
same,outcome,[4],inactive
same,outcome,[6],inactive
same,outcome,[7],inactive
same,AC50,[17],51.5 µM (active)
same,AC50,[18],41.6 µM (active)
same,AC50,[19],34.3 µM (active)
same,outcome,[9],inactive
same,outcome,[10],inactive
same,AC50,[11],34 µM (active) and 32.9 µM (active)
same,AC50,[12],32.5 µM (active) and 31.3 µM (active)
same,outcome,[13],inactive
same,outcome,[14],inactive
same,outcome,[15],inactive
same,AC50,[20],6.28 µM (active)
CCOP(=S)(OCC)Oc1nc(Cl)c(Cl)cc1Cl,AC50,[1],13.2 µM (active) and 13.7 µM (active) and 24.3 µM (active)
same,outcome,[3],inactive
same,AC50,[4],18.2 µM (active) and 22.5 µM (active) and 24 µM (active)
same,AC50,[6],23.5 µM (active) and 15 µM (active) and 20.4 µM (active)
same,outcome,[7],inactive
same,AC50,[8],218 µM (active)
same,outcome,[17],inactive
same,outcome,[18],inactive
same,outcome,[19],inactive
same,AC50,[9],50 µM (active)
same,outcome,[9],inactive
same,AC50,[10],26.7 µM (active)
same,AC50,[11],32.4 µM (active)
same,AC50,[12],32 µM (active) and 33.4 µM (active)
same,AC50,[13],31.2 µM (active) and 29 µM (active)
same,AC50,[14],50 µM (active) and 24.7 µM (active)
same,outcome,[16],inactive
same,AC50,[15],50 µM (active) and 27.4 µM (active)
same,AC50,[20],29.1 µM (active)
CCC(C)(C)c1ccc(O)c(C(C)(C)CC)c1,AC50,[2],35.4 µM (active)
same,outcome,[5],inactive
CCCCCCCCc1ccc(O)cc1,outcome,[2],inactive
same,outcome,[5],inactive
CC(C)(c1ccccc1)c1ccc(O)c(C(C)(C)c2ccccc2)c1,outcome,[2],inactive
same,outcome,[5],inactive
O=C(O)C(F)(F)C(F)(F)C(F)(F)C(F)(F)C(F)(F)C(F)(F)F,outcome,[6],inactive
O=C(Nc1ccc2[nH]ccc2c1)c1cc2cc(F)ccc2n1Cc1cccc(F)c1,outcome,[2],inactive
same,outcome,[5],inactive
O=C(O)C(F)(F)C(F)(F)C(F)(F)C(F)(F)C(F)(F)C(F)(F)C(F)(F)C(F)(F)C(F)(F)C(F)(F)F,outcome,[1],inactive
same,outcome,[2],inactive
same,outcome,[5],inactive
same,outcome,[6],inactive
O=C1C2(Cl)C3(Cl)C4(Cl)C(Cl)(Cl)C5(Cl)C3(Cl)C1(Cl)C5(Cl)C24Cl (centres undefined),AC50,[1],8.19 µM (active)
same,outcome,[2],inactive
same,AC50,[3],14.6 µM (active)
same,AC50,[4],8.77 µM (active)
same,outcome,[5],inactive
same,AC50,[6],1.15 µM (active)
same,AC50,[7],2.17 µM (active)
same,AC50,[8],3.44 µM (active)
same,outcome,[9],inactive
same,AC50,[10],22.7 µM (active)
same,AC50,[11],22.7 µM (active)
same,AC50,[12],16700 nM (active)
same,AC50,[13],21500 nM (active)
same,AC50,[14],20700 nM (active)
same,AC50,[15],19300 nM (active)
Oc1cccc2cccnc12,outcome,[16],inactive
ClC1(Cl)C2(Cl)C3(Cl)C4(Cl)C(Cl)(Cl)C5(Cl)C3(Cl)C1(Cl)C5(Cl)C24Cl (centres undefined),AC50,[1],1.92 µM (active)
same,outcome,[2],inactive
same,AC50,[4],2.83 µM (active)
same,AC50,[6],2.41 µM (active)
O=C(O)C(Cl)(Cl)Cl,outcome,[5],inactive
CC(=O)OC(c1ccccc1)C(Cl)(Cl)Cl (centres undefined),outcome,[5],inactive
CC(C)(C)CC(C)(C)c1ccc(O)cc1,outcome,[2],inactive
same,outcome,[5],inactive
CC(=O)[O][Hg][c]1ccccc1,AC50,[1],0.0183 µM (active)
same,AC50,[2],20 µM (active)
same,AC50,[4],0.022 µM (active)
same,outcome,[5],inactive
same,AC50,[6],0.0159 µM (active)
COC(=O)Cc1ccccc1,outcome,[2],inactive
same,outcome,[5],inactive
C[C@]12CCC(=O)C[C@@H]1CC[C@@H]1[C@@H]2CC[C@]2(C)[C@@H](O)CC[C@@H]12,outcome,[2],inactive
same,outcome,[5],inactive
CC(C)(OO)c1ccccc1,outcome,[2],inactive
same,outcome,[5],inactive
CCOP(=S)(OCC)SCSP(=S)(OCC)OCC,outcome,[2],inactive
CCC(=O)C(CC(C)N(C)C)(c1ccccc1)c1ccccc1 (centres undefined),AC50,[1],7.25 µM (active)
same,outcome,[2],inactive
same,outcome,[4],inactive
same,AC50,[6],7.25 µM (active)
